# From PubChem BioAssay
# An excerpt weighted towards active compounds, which were near 2.6% of everything screened.
# Exocytosis inh: lytic granule exocytosis inhibition | inhibition, % at 10 µM | TALL-104 LAMP-1 surface exposure, flow cytometry; cells stimulated with thapsigargin and PMA | actives 0.66% (n = 360,000);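 active = inhibition above about 55%, limit read from the data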
# ABHD5 PLIN5 PPI: blocks binding of human ABHD5 to perilipin-5. Split G. princeps luciferase complementation, luminescence, 4 h. Q00G26+Q8WTS1. inhibition, % at 4 µM. actives 0.78% (n = 360,000). AID 602281;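 active = inhibition above the mean inhibition across every tested compound plus 3 SD, cut at about 22% in these data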;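 also: 0% = DMSO only wells and the 100% control is not disclosed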
# Target sequence (Q00G26 whole entry, looked up): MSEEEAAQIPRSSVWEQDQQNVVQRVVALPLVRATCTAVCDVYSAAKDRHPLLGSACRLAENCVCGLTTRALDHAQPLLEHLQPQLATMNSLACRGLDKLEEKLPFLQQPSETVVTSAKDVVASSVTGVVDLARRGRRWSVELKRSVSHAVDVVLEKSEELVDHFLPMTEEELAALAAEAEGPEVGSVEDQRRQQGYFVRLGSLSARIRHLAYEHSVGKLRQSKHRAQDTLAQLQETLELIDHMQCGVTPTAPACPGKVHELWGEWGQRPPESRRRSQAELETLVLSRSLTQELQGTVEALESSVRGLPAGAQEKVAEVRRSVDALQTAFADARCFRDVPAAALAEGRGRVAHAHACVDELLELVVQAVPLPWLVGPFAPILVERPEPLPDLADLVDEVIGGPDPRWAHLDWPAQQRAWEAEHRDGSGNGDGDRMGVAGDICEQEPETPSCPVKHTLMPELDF
# Target sequence (Q8WTS1 whole entry, looked up): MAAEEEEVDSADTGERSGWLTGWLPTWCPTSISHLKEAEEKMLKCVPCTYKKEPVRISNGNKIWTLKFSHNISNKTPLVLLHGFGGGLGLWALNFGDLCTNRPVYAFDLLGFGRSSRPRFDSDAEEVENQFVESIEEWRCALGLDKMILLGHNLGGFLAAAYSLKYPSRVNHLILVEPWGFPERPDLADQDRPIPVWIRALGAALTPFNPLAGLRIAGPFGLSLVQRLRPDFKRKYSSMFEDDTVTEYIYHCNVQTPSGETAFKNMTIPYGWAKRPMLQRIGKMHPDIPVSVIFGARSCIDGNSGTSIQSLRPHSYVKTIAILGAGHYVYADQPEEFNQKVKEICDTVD
# Platelet DG rel: platelet dense granule release activity; AID 1663; inhibition, %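 (compounds screened at 7.5 µM in platelet-rich plasma)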; human platelet-rich plasma, SFLLRN dense granule ATP release, luminescence; actives 0.22% (n = 300,000);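 active = mean replicate score, as percent of positive control, at or above 50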
# Rce1 inh: yeast Ras-converting enzyme inhibition | actives 0.27% (n = 290,000) | yeast membranes, quenched prenylated peptide cleavage fluorescence | calls only | Q03530;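 active = fall in fluorescence gain of 50% or more versus controls, with final raw signal at or below 3038400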;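 also: plate controls were neutral control wells for no effect and wells lacking membranes for full effect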
# PfM18AAP inh-1: PfM18AAP enzyme inhibition | inhibition, % at 7.35 µM | actives 1.2% (n = 290,000) | recombinant PfM18AAP, H-Glu-NHMec fluorogenic cleavage;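 active = inhibition above the campaign mean inhibition over all tested compounds plus 3 SD, cut at about 28% in these data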;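 also: 0% = plate median of test compound wells and 100% = 2 mM ZnCl2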
# PfM18AAP inh-2: confirmation of Plasmodium falciparum M18 aspartyl aminopeptidase inhibitors; recombinant PfM18AAP, H-Glu-NHMec fluorogenic cleavage; actives 28% (n = 2,400); inhibition, % at 7.35 µM; shares compounds with PfM18AAP inh-1;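 active = mean inhibition over replicate wells above the hit cutoff set for the earlier primary screen, cut at about 29% in these data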;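 also: 0% = median of test compound wells and 100% = 2 mM ZnCl2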
# CTSL1 confirm: Cathepsin L (human) inhibition, confirmation; shares compounds with PfM18AAP inh-1; purified cathepsin L1, Z-Leu-Arg-MCA fluorescence; inhibition, % at 5.96 µM; 2,400 tested, under 10 active; AID 2178;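 active = average inhibition across replicates above the hit cutoff set in the earlier primary screen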;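 also: 0% = median of test compound wells and 100% = Z-Phe-Ala-diazomethylketone 1 µM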
# * marks the source's active call; other numbers are inactive results; i = inactive; ? = inconclusive; · = no result given.
SMILES,Exocytosis inh,ABHD5 PLIN5 PPI,Platelet DG rel,Rce1 inh,PfM18AAP inh-1,PfM18AAP inh-2,CTSL1 confirm
Cc1cc(NC(=O)Cc2ccsc2)ccc1Br,-8,-6,4,i,-2,·,·
O=C(Nc1ccc(F)cc1)Nn1cnnc1,-9,2,-2,i,58*,46*,-4
O=C(NCc1cccnc1)NC1(C(F)(F)F)Oc2ccc(Cl)cc2O1 (configuration not stated),-2,-11,9,i,80*,83*,-1
Cc1ccc(NC(=O)CCC(=O)NNC(=S)Nc2ccc(F)cc2F)cc1C,-2,5,-8,i,6,·,·
O=C(NNC(=S)Nc1ccccc1)Nc1ccccc1,0,-20,-5,i,53*,18,-6
COCCCn1c(=S)[nH]c2sc3c(c2c1=O)CCCS3,-3,-1,-4,i,-7,·,·
CC(=O)Nc1ccc(NC(=O)CSc2nc3[nH]ncc3c(=O)n2-c2ccccc2)cc1,3,14,0,i,49*,1,-6
CN(C)C(=O)c1ccc(NC(=O)c2cccc(S(=O)(=O)N3CCCc4ccccc43)c2)cc1,-2,-2,30,i,·,·,·
COc1ccc(-n2c(SCC(=O)C(C)(C)C)nc3c(sc(=S)n3-c3ccccc3)c2=O)c(OC)c1,-19,0,-7,i,37*,14,4
Cc1cccc(C(=O)N2CCC(c3nc(-c4ccc(S(=O)(=O)N5CCOCC5)cc4)no3)CC2)c1,-1,4,-7,i,-9,·,·
Cc1ccc2nc(-c3ccncc3)cc(-c3ccccc3)c2c1,3,-6,-3,i,4,·,·
O=C(/C=C1\SC(=O)NC1=O)Nc1ccc(C(=O)O)cc1,-1,4,6,i,36*,-37,2
COc1ccc(C(=O)Nc2ccc(C3=NNC(=O)CC3C)cc2NC(=O)c2ccc(OC)cc2)cc1 (configuration not stated),3,9,7,i,-8,·,·
O=C(CSc1ncn[nH]1)N1CCN(S(=O)(=O)c2ccc(Cl)cc2)CC1,1,5,-11,i,-5,·,·
COCC(=O)O[C@]1(CCN(C)CCCc2nc3ccccc3[nH]2)CCc2cc(F)ccc2[C@@H]1C(C)C,63*,4,-2,i,·,·,·
O=C(NCC(c1cccs1)N1CCOCC1)C1CCN(S(=O)(=O)c2cc(Cl)ccc2Cl)CC1 (configuration not stated),-7,4,·,·,·,·,·
O=C(COc1ccc(F)cc1)c1c(O)cc(O)cc1O,0,3,1,i,33*,23,-1
Cc1cc(C)cc(NCc2cc3c(cc2[N+](=O)[O-])OCO3)c1,1,-2,-1,i,14,·,·
O=C(O)c1ccc(CN2C(=O)c3ccccc3S2(=O)=O)cc1,1,5,8,i,-2,·,·
COc1ccc(OC)c(Nc2nc(=O)c3cccnc3s2)c1,4,4,·,·,54*,26,-6
CCNC(=S)N(CCc1c(C)[nH]c2ccc(Cl)cc12)Cc1ccco1,8,8,-9,i,0,·,·
Nc1c2c(nc3cccc(Cl)c13)N(c1ccccc1)CC2,10,-19,0,i,5,·,·
CCOC(=O)C1CCN(C(=O)COC(=O)CCOc2ccc(C)cc2)CC1,-3,-1,-2,i,8,·,·
CCn1cc([N+](=O)[O-])c(C(=O)Nc2ccn(Cc3ccccc3)n2)n1,-3,6,11,i,3,·,·
COc1cc(N=Cc2c(CO)cnc(C)c2O)cc(OC)c1OC,2,-3,1,i,35*,-13,-1
SMILES,Exocytosis inh,ABHD5 PLIN5 PPI,Platelet DG rel,Rce1 inh,PfM18AAP inh-1,PfM18AAP inh-2,CTSL1 confirm
Oc1cccc(/C=N/N=C/c2cccc(O)c2O)c1O,14,6,?,i,42*,7,-1
CCC(=O)NNc1nc2c(F)cccc2s1,-1,-3,-7,i,31*,·,·
O=C(Nc1ccc2oc(-c3ccccc3)nc2c1)C1CCCO1 (configuration not stated),1,6,8,?,-6,·,·
COC(=O)[C@@]1(Cc2ccccc2)C=C[C@@H](C)N1C(C)=O,48,4,4,i,·,·,·
Cc1[nH]n(-c2ccc(F)cc2)c(=O)c1/C=N/c1sc2c(c1C#N)CCCC2,1,-22,4,i,34*,-56,3
O=C(Nc1ccc(N2CCN(C(=O)c3ccccc3F)CC2)cc1)c1ncn[nH]1,-4,-1,-9,i,39*,22,5
CCOC(=O)c1c(NS(=O)(=O)c2cccc(OC)c2)sc2c1CCC2,-4,-15,5,i,33*,-84,0
CNC(=S)/N=C(/Nc1ccccc1)c1ccccc1,2,2,0,i,44*,-28,0
Fc1ccccc1-c1n[nH]c(=S)n1/N=C/c1c[nH]c2ccccc12,10,-8,0,i,15,·,·
Cc1ccc(-c2nc(N/N=C/c3cccnc3)c3ccccc3n2)cc1,4,4,64*,i,43*,-33,6
CNC(=O)CN1C(=O)NC(Cc2c[nH]c3ccccc23)C1=O (configuration not stated),9,6,-4,i,-7,·,·
CCOC(=O)N(C)C[C@H]1OCc2cnnn2CCCC(=O)N([C@@H](C)CO)C[C@H]1C,-1,-2,·,·,·,·,·
N=C1/C(=C\c2coc3ccccc3c2=O)C(=O)N=C2SC(c3ccncc3)=NN12,2,16,6,i,0,·,·
O=C(NNc1ccc(F)cc1F)c1c(F)cccc1Cl,-7,3,9,i,33*,6,2
CCCC(=O)N(c1ccc2oc(=O)sc2c1)S(=O)(=O)c1cccs1,0,17,·,·,37*,-14,-1
CCOC(=O)c1ccc(NC(=O)Nn2cnnc2)cc1,-1,-1,3,i,72*,64*,1
Cc1ccc(Sc2c(C)[nH]n(C(C)(C)C)c2=O)cc1,2,-6,6,i,7,·,·
COc1cc(C(=O)Nn2cnnc2)ccc1OC(F)F,0,-4,4,i,45*,24,-2
Cc1ccc2cc(C)c(N3CCN(c4ccccn4)CC3)nc2c1,-3,-8,-1,i,2,·,·
CN(c1ccc(C(=O)NCc2cccs2)cc1)S(=O)(=O)c1ccccc1,2,0,2,i,1,·,·
CC(C)C1C(=O)N(Cc2cn(CCC3OCCO3)nn2)CCS(=O)(=O)N1Cc1ccc(-c2cccc(CO)c2)cc1 (configuration not stated),-1,8,·,·,·,·,·
Cn1c(CO)nc2cc(N)ccc21,-3,-4,-5,i,39*,-45,1
O=C1CCC(C(=O)OCC(=O)Nc2ccccc2Br)=NN1,-4,-1,·,·,·,·,·
CC(C)=CC(=O)Nc1ccc2c(c1)OCO2,-3,5,24,i,10,·,·
CCN(CC(=O)Nc1c(F)cccc1F)C(=O)c1ccc(S(=O)(=O)N(CC)c2ccccc2)cc1,8,-3,·,·,·,·,·
CSc1ccc(CN(C)C(C)C(=O)NCC2CCCCC2)cc1 (configuration not stated),11,5,4,i,1,·,·
